Screening results as filed in PubChem BioAssay.
HTT cytoprotect: cytoprotection in Huntington HTT-Q103 PC12 cell model | PC12 HTT-Q103 induced, cytoprotection, ATP luminescence, 40 h | Potency, µM (highest dose often 56.4 µM), most hits filed as activators | 230,000 compounds, 0.14% hits; also: nearly all actives have a fitted effect of over 45% in size
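Compounds added alongside 100 nM tebufenozide, which induces toxic Q103 huntingtin exon 1-GFP in stable PC12 cells; surviving cells quantified by luminescent ATP measurement. Medium: phenol red-free DMEM, 5% equine and 5% calf serum.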
Luc counter: blocks Kinase-Glo luciferase, a counter-screen artifact; Potency, µM (top dose mostly 38.3 µM), usual class: inhibitors; 200,000 compounds, 0.28% hits; Kinase-Glo luciferase, ATP luminescence, 8 min; also: nearly all actives have a fitted effect of over 60% in size
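Luminescence was the read-out, taken after 8-minute incubation at ambient temperature. Luciferase turned over luciferin with 10 uM ATP in imidazole pH 7.2 buffer containing KCl, MgCl2, Tween 20 and BSA.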
HPGD block: blocks human HPGD enzyme activity | P15428 | purified HPGD, NADH fluorescence kinetic, PGE2 substrate | Potency, µM, usual class: inhibitors | 150,000 compounds, 4.3% hits; active = well fitted inhibition curve with a large enough effect, not every such curve was filed as active; inconclusive = small, poorly fitted or top-dose-only effect, or another doubt; inactive = no such curve, though single readings can be large or run the other way
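NADH formation kinetics: reaction with 30 uM PGE2 and 1 mM NAD+ (final), 20 nM enzyme, Tris-HCl pH 8 with Tween 20, after 15 min compound preincubation at room temperature. Fluorescence change, last versus first of five reads.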
HttQ103 aggreg: inhibitors of mutant huntingtin aggregate formation in PC12 cells; Potency, µM (series often up to 46.1 µM), usual class: inhibitors; 220,000 compounds, 1.1% hits; PC12 HttQ103-GFP aggregates, Acumen cytometry, 40 h; AID 1688; also: nearly all actives have a fitted effect of over 60% in size
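Using laser scanning cytometry, GFP-positive aggregates were counted after lysis of PC12 cells induced with 100 nM tebufenozide to express HTT exon 1 Q103–GFP. Compounds were tested in titration.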
ALDH1A1 inh: blocks purified human ALDH1A1 activity | P00352 | Purified ALDH1A1, NADH fluorescence, propionaldehyde substrate | Potency, µM (top dose mostly 75.3 µM), most hits filed as inhibitors | 220,000 compounds, 7.3% hits; active = well fitted inhibition curve with a large enough effect, not every such curve was filed as active; inconclusive = small, poorly fitted or top-dose-only effect, or another doubt; inactive = no such curve, though single readings can be large or run the other way
Target sequence (P00352 whole entry, looked up): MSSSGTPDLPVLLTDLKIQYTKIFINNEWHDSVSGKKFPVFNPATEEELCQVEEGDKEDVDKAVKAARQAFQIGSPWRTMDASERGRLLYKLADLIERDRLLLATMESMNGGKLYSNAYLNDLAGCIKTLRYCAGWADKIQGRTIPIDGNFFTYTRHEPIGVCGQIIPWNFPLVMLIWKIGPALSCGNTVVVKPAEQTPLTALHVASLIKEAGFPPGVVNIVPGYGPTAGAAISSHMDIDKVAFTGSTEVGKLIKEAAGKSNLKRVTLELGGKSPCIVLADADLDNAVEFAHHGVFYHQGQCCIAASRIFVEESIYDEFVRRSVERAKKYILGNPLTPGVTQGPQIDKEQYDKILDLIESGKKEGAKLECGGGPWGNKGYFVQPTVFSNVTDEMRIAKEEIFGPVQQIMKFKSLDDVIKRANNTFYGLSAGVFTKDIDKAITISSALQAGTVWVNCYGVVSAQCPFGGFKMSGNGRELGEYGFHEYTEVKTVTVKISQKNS
LMNA splice mod: LMNA splicing modulation; 200,000 compounds, 0.01% hits; HeLa LMNA splicing GFP/RFP minigene ratio, 48 h; Potency, µM (series often up to 46.1 µM), hits mostly inhibitors; AID 1487; active = well fitted inhibition curve with a large enough effect in the signal ratio, with a control signal flat, not every such curve was filed as active; inconclusive = small, poorly fitted or top-dose-only effect, or effect the other way, or a change in a side signal; the % refers to the signal ratio
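S3 HeLa stable clones carrying a lamin A-EGFP splicing minigene plus DsRed2 were seeded at 600 cells/well in Opti-MEM with 2% FBS, pin-dosed and incubated 48 h at 37°C. Acumen cytometry (488 nm) gave the GFP/RFP total-intensity ratio.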
Of the large screens only hits and unclear results are named; the others gave an inactive call. Shown are actives, neighbours in structure and some others; about 9% of the full set was active somewhere. Unless noted, calls follow the shape of the dose curve; as a rule, active = well fitted curve in the direction sought with a large enough effect; inconclusive = small, poorly fitted or top-dose-only effect, or another doubt; inactive = no such curve, though single readings can be large; an effect the other way counts as inactive or inconclusive.

O=C(CN1C(=O)c2ccccc2C1=O)NCC(=O)OCC(=O)c1cccc([N+](=O)[O-])c1	none (no result: HPGD block, LMNA splice mod)
COc1cc(/C=C(\C#N)C(N)=O)ccc1OS(=O)(=O)c1ccc(C)cc1	HPGD block 28µM, ALDH1A1 inh 18µM
Cc1ccc(CN2CCSc3ccc(C(=O)N4CCN(c5ncccn5)CC4)cc32)cc1	HPGD block inconclusive, HttQ103 aggreg 16µM, ALDH1A1 inh inconclusive, LMNA splice mod inconclusive
Cc1cc(C)cc(OC2CCCCC2NS(=O)(=O)c2ccccc2)c1 (centres undefined)	ALDH1A1 inh 13µM
CCOc1ccccc1Nc1cc(C)nc2nc(C)nn12	HPGD block 1.6µM
O=C1N(c2ccc(Cl)cc2)C(c2ccccc2)N2CCCN12 (centres undefined)	none
COc1ccc(OCC(=O)N/N=C(\C)CC(=O)Nc2ccc(OC)cc2[N+](=O)[O-])cc1	ALDH1A1 inh 20µM, LMNA splice mod inconclusive (no result: HPGD block)
CCO[C@H]1OC(C(=O)N2CCN(Cc3ccccc3)CC2)=C[C@@H](c2ccc(C(F)(F)F)cc2)[C@@H]1CCCO	ALDH1A1 inh 4.47µM (no result: Luc counter, HPGD block, LMNA splice mod)
COC(=O)C1=C(C)N(CCc2ccccc2)C(=O)C1(NS(=O)(=O)c1ccc(NC(C)=O)cc1)C(F)(F)F (centres undefined)	ALDH1A1 inh 20µM
Cc1ccc(S(=O)(=O)N/N=C/c2cc(Br)ccc2O)cc1	ALDH1A1 inh inconclusive (no result: Luc counter, HPGD block, LMNA splice mod)
O=C(c1cc2ncc(Br)cn2n1)N1CCCCC1	ALDH1A1 inh inconclusive (no result: HPGD block, LMNA splice mod)
CC(=O)NS(=O)(=O)c1ccc(NC(=O)/C=C/c2ccccc2)cc1	none (no result: HPGD block, LMNA splice mod)
CC(Nc1cccc2ccccc12)C(=O)N/N=C/c1ccc([N+](=O)[O-])cc1 (centres undefined)	HttQ103 aggreg inconclusive, ALDH1A1 inh inconclusive, LMNA splice mod inconclusive
Cc1cccc(-n2c(C)cc(/C=N/O)c2C)c1	HPGD block inconclusive, ALDH1A1 inh inconclusive
Cc1ccc(C(=O)CC2(O)C(=O)N(Cc3ccccc3Cl)c3ccccc32)o1 (centres undefined)	HttQ103 aggreg 3.16µM, ALDH1A1 inh 3.55µM, LMNA splice mod inconclusive
O=C(CSc1nnc(-c2ccc(S(=O)(=O)N3CCOCC3)cc2)o1)c1ccccc1F	ALDH1A1 inh inconclusive
COc1ccc(C(=O)Nn2c(SCC(=O)N3CCC(C)CC3)nc3ccccc3c2=O)cc1	Luc counter 13µM, HPGD block inconclusive, ALDH1A1 inh inconclusive
O=C1c2ccccc2C(=O)N1CCCCN(C(=O)c1ccco1)c1ccc(Cl)cc1	ALDH1A1 inh 7.9µM
CCc1ccc(NC(=O)CSc2nc(=O)n(Cc3cccnc3)c3c2CCC3)cc1	none (no result: HTT cytoprotect, Luc counter, HPGD block, HttQ103 aggreg, ALDH1A1 inh)
O=C(N/N=C/c1coc2ccccc2c1=O)c1cc(O)cc(O)c1	ALDH1A1 inh inconclusive (no result: HPGD block, LMNA splice mod)
O=C(NCc1ccco1)C(=O)NCC1OCCCN1S(=O)(=O)c1ccc(Cl)cc1 (centres undefined)	ALDH1A1 inh inconclusive, LMNA splice mod inconclusive (no result: HPGD block)
O=C(CSc1nnc([C@@H]2CCCN2)o1)c1ccc(Cl)cc1	ALDH1A1 inh 22µM
COc1ccccc1-n1c(-c2ccccc2)n[nH]c1=S	ALDH1A1 inh inconclusive (no result: HPGD block, LMNA splice mod)
CC1CCC(NC(=O)Nc2cccs2)CC1 (centres undefined)	HPGD block inconclusive, ALDH1A1 inh inconclusive
Cc1cccc(N(Cc2cc3ccccc3[nH]c2=O)C(=O)c2ccco2)c1C	ALDH1A1 inh 13µM
COc1ccc(C(=O)Nc2ccc(S(=O)(=O)NCc3ccco3)cc2)cc1OC	none
Cc1ccc(N(CCCCN2C(=O)c3ccccc3C2=O)C(=O)c2cccs2)cc1	ALDH1A1 inh inconclusive, LMNA splice mod inconclusive
N#C/C(=C\Nc1ccc2c(c1)OCCO2)c1nc2ccccc2[nH]1	HttQ103 aggreg inconclusive
Cc1nc2ccccc2c(=O)n1/N=C/c1ccc(N(C)C)cc1	ALDH1A1 inh 15.8µM
Cc1ccc2cc(CN(Cc3cccs3)Cc3nnnn3CC3CCCO3)c(=O)[nH]c2c1 (centres undefined)	ALDH1A1 inh 7.9µM
O=C(CN1C(=O)S/C(=C/c2cccs2)C1=O)N1CCOCC1	none
